Assay outcomes deposited in PubChem by National Center for Advancing Translational Sciences (NCATS).
Hits are enriched below; roughly 6.5% of the tested compounds scored in any of these assays.
Vaccinia mCherry: inhibitors of vaccinia virus infection (mCherry reporter signal) | Potency, µM (highest dose often 36.5 µM), for inactives: at the highest dose activity change, negative = inhibition, hits mostly inhibitors | actives 0.63% (n = 310,000) | Vaccinia virus mCherry reporter infection, fluorescence; calls by dose curve; tested in A549 cells; further: potency means the concentration at half of the fitted maximal effect; nearly all actives have a fitted effect of over 35% in size
MARV entry inh: inhibitors of Marburg virus binding or cell entry. Potency, µM (doses to about 37.8 µM), for inactives: top-dose activity change, negative = inhibition, usual class: inhibitors. actives 1.8% (n = 300,000). Marburg virus pseudotyped entry inhibition, cell reporter; calls by dose curve; tested in HEK293 cells; further: potency means the concentration at half of the fitted maximal effect
FMDV antiviral: antivirals against foot and mouth disease virus; FMDV antiviral cell-based qHTS; Potency, µM (titrated, usually from 57.9 µM), inactives show at the top dose activity change, negative = inhibition, actives largely listed as inhibitors; actives 1.2% (n = 410,000); AID 1159524; calls by dose curve; tested in HEK293T cells; further: read-out not given here; potency means the concentration at half of the fitted maximal effect; nearly all actives have a fitted effect of over 45% in size
Lassa entry inh: inhibitors of Lassa virus binding or cell entry. Lassa virus pseudotype entry inhibition, cell reporter. Potency, µM (series often up to 37.9 µM), without a hit: at the top dose activity change, negative = inhibition, hits mostly inhibitors. actives 1.2% (n = 300,000); calls by dose curve; tested in HEK293 cells; further: potency means the concentration at half of the fitted maximal effect; nearly all actives have a fitted effect of over 50% in size
HCMV antiviral: human cytomegalovirus inhibition; HFF cells, HCMV-luciferase reporter, 72 h; active compounds read low; activity change, negative = inhibition, % at 57.5 µM; actives 4.5% (n = 410,000); in the data active means activity change below about -60%; inconclusive means no clear call, values can overlap the other calls; inactive means above about -39%
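Steps: HFFs plated, 16 h 37C; compounds added; HCMV-luciferase added to MOI 1 PFU/cell; 72 h 37C; OneGlo reagent, 5 min room temperature; luminescence read, normalized to controls.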
Vaccinia Venus: vaccinia inhibition (Venus reporter) | AID 720580 | actives 0.46% (n = 330,000) | Potency, µM (doses to about 36.5 µM), for inactives: at the top dose activity change, negative = inhibition, most hits filed as inhibitors | Vaccinia virus Venus reporter expression, fluorescence; calls by dose curve; tested in A549 cells; further: potency means the concentration at half of the fitted maximal effect; nearly all actives have a fitted effect of over 30% in size
An asterisk follows results filed as active; i = inactive; u = inconclusive; x = not tested or not shown; ! = a repeat was not active; [ ] = dose if it differs, or a comment. On the % scale 0 is the no-effect control and ±100 the full control effect.

SMILES	Vaccinia mCherry	MARV entry inh	FMDV antiviral	Lassa entry inh	HCMV antiviral	Vaccinia Venus
Cn1c(CS(=O)Cc2c(Cl)cccc2Cl)nnc1SCc1c(Cl)cccc1Cl (stereo not drawn)	x	u	-4%	-6%	-13	x
CN(C)S(=O)(=O)n1cc(/C=C(\NC(=O)c2ccccc2Cl)C(=O)NCCCn2ccnc2)c2ccccc21	-6%	u	23%	-24%[46.1 µM]	-105*!	8%
Cc1[nH]n(-c2ccccc2)c(=O)c1C(c1ccccc1[N+](=O)[O-])C(C#N)C#N (stereo not drawn)	x	x	u	x	38	x
COCCn1c(=O)c(-c2cccs2)nc2cnc(N3CCOCC3)nc21	x	x	-23%	x	x	x
Cc1cc(C(C)(C)C)cc(CN2CCN(S(=O)(=O)c3cccs3)CC2)c1O	-14%	x	u	x	-77*	-28%
CCCn1c(N)c(C(=O)CN(C)CC(=O)Nc2cc(C)ccc2C)c(=O)[nH]c1=O	-28%	-7%	u	-25%	1	-21%
CC(C)C[C@@H](CN1CCCC1CN1C(=S)NC[C@@H]1Cc1ccc(O)cc1)N1C[C@H](Cc2ccc(O)cc2)N(CCc2ccccc2)C1=S (stereo partly drawn)	-3%	x	0%	x	-95*	10µM*
COc1cc(-c2c(-c3cc(OC)c(OC)c(OC)c3)noc2C)ccc1F	-7%	x	-23%	x	-94*	u
Cc1cc(N)n2nc(-c3ccccc3)cc2n1	u	8.9µM*	-28%	u	175	-11%
CCCCCc1c(C)nc(Nc2ccc(F)cc2)[nH]c1=O	i	u	u	-7%	-70*	-18%
Cc1ccc(NC(=O)Cn2c(=O)n(CCCCC(=O)NCc3ccccc3Cl)c(=O)c3ccccc32)cc1	-19%	u	-23%	8%[46.1 µM]	0	-9%
CCCCC(=O)N(C)c1c(C)nc2ccc(C(=O)N(CC)CCN(C)C)cn12	i	x	-8%	x	9	-5%
Cc1cc(=O)[nH]c(SCC(=O)Nc2ccc(S(N)(=O)=O)cc2)n1	i	0%[46.1 µM]	0%	0%[46.1 µM]	-61*	2%
CS(=O)(=O)c1ccc(C(=O)OCC(=O)NC23CC4CC(CC(C4)C2)C3)cc1[N+](=O)[O-]	u	u	35µM*	-8%	35	u
COc1ccc(C(=O)C(/C=N/O)=N/Nc2ccc(F)cc2)cc1	i	-4%[46.1 µM]	-8%	4%	10	-17%
CCc1cc(=O)[nH]c(SC/C=C/c2ccccc2)n1	x	x	-12%	x	x	x
Cc1cc2c(NCc3ccccc3)ncnc2s1	-12%	u	u	9%[46.1 µM]	-76*	-17%
O=C(CC12CC3CC(CC(C3)C1)C2)N/N=C/c1ccc([N+](=O)[O-])o1	11µM*	u	-29%	16µM*	-10	28µM*
CCOc1ccc2nc(NC(=O)c3ccc(S(=O)(=O)N4CCOCC4)cc3)sc2c1	9%	9%	28µM*	3%	-32	-9%
O=C(Cn1ncc(Cl)c(Cl)c1=O)N1CCN(S(=O)(=O)c2ccc3ccccc3c2)CC1	u	1.8µM*	28µM*	u	-86*	u
C=C1C[C@]23CC[C@H]4C(CO)(CO)C[C@@H](O)C[C@@]4(C)[C@@H]2CC[C@H]1C3	x	x	0%	x	x	x
CC(=O)OC[C@H]1O[C@H](CC=NO[C@H](C)CN2CCCCc3nc(C)c(C)cc32)C=C[C@@H]1OC(C)=O	x	-21%[14.2 µM]	x	x	x	x
Cc1cc(Cl)ccc1NC(=S)NCCc1ccc(Cl)cc1	u	u	15%	27%[46.1 µM]	-83*	-21%
Cc1ccc(NC(=O)c2ccc(S(=O)(=O)N(C)c3ccccc3)cc2)cc1S(=O)(=O)N1CCOCC1	x	x	13µM*	x	0	x
C(=N\Nc1nc(Nc2ccccc2)nc(N2CCOCC2)n1)/c1c[nH]c2ccccc12	x	0.073µM*	3%	u	1	x
SMILES	Vaccinia mCherry	MARV entry inh	FMDV antiviral	Lassa entry inh	HCMV antiviral	Vaccinia Venus
Cc1cccc(OC(C)C(=O)Nc2ncn[nH]2)c1 (stereo not drawn)	-15%	x	8%	2%[46.1 µM]	-7	-10%
CCC(=O)N1CCN(c2ccccc2NC(=O)c2ccc([N+](=O)[O-])o2)CC1	u	u	-9%	-10%	-65*	-23%
Oc1ccc(C[C@H]2CNC(=S)N2CC2CCCN2C[C@H](Cc2ccc(O)cc2)N2C[C@H](Cc3ccc(O)cc3)N(CC3CCCCCC3)C2=S)cc1 (stereo partly drawn)	u	x	u	x	-67*	u
NS(=O)(=O)c1ccc(NC(=O)CCC(=O)c2ccc(Cl)s2)cc1	-12%	15%[46.1 µM]	10%	16%[46.1 µM]	-95*	0%
O=C(CSc1ncnc2sc3c(c12)CCCCC3)NCc1ccco1	-29%	u	5%	u	-9	-22%
C[C@H](NC(=O)c1ccco1)C(=O)Nc1ccc(C#N)cc1	-11%	14%[46.1 µM]	4%	5%[46.1 µM]	-12	10%
CCOC(=O)c1c(C)[nH]c(C)c1S(=O)(=O)NCCN1CCN(c2cc(Cl)ccc2C)CC1	x	x	7%	x	-72*	x
Cc1ccc(NC(=O)C2CCN(S(=O)(=O)c3ccc4c(c3)NC(=O)C(C)S4)CC2)c(Cl)c1 (stereo not drawn)	x	x	18µM*	x	0	x
COc1ccc(NC(=S)Nc2ccccc2)cc1	-5%	x	34%	x	u	-17%
O=C(Nc1cccc(NC(=O)c2ccco2)c1)c1cccc(Br)c1	-23%	15%[46.1 µM]	-13%	u	-90*	-21%
O=C(c1cc(COc2c(F)cccc2F)on1)N1CCC(c2ccncc2)CC1	-22%	u	-4%	-8%	-84*	-4%
Cc1ccc(OCCn2c(SCCO)nc3c(N)ncnc32)cc1	x	x	u	x	-28	x
Cc1ccc(/C=C2\C(=O)NC(=O)N(Cc3ccccc3Cl)C2=O)o1	x	x	32µM*	x	125	x
O=C(c1ccc2c(c1)N(Cc1ccccc1F)C(=O)c1ccccc1S2(=O)=O)N1CCN(c2ccccn2)CC1	8%	1%[46.1 µM]	-5%	-5%[46.1 µM]	-12	3%
Brc1cccc(-c2nc3cccnc3nc2-c2cccc(Br)c2)c1	x	x	0%	x	12	x
CCSc1ncc(Cl)c(C(=O)N(Cc2ccc(N(C)C)cc2)Cc2ccco2)n1	-3%	-4%[46.1 µM]	u	-11%[46.1 µM]	-8	-24%
O=C(CN1CCCCC1)Nc1cc(Cl)ccc1Cl	1%	14%	32%	6%	-7	-3%
CCc1ccc(/C=C2\SC(=S)N(CCCC(=O)Nc3cc(C)on3)C2=O)cc1	i	x	16µM*	x	u	-9%
COc1ccc(-c2coc3c(C(=O)Nc4cccnc4)cccc23)c(C)c1	9%	x	20µM*	x	u	-22%
COC(=O)c1ccc([C@H]2/C(=C(\O)c3ccc(OC)cc3)C(=O)C(=O)N2c2cc(C)on2)cc1	x	-24%[46.1 µM]	x	x	x	x
CC(=O)Oc1ccc(CC(C(=O)O)N2C(=O)c3ccccc3C2=O)cc1 (stereo not drawn)	-4%	10%[46.1 µM]	-5%	11%[46.1 µM]	-17	-4%
Cc1nc(N2CCN(C)CC2)c2c3c(sc2n1)CCCC3	x	x	-19%	x	-22	x
CN(C)c1nc(-c2cccnc2)nc2ccccc12	x	x	-6%	x	x	x
